KB-3-1 tox: qHTS assay for MDR1-selective chemotherapeutics: Primary screen using the parental adenocarcinoma cell KB-3-1 | KB-3-1 viability, CellTiter-Glo ATP luminescence, 72 h | Potency, µM (doses to about 46.1 µM), most hits filed as cytotoxic | 400,000 tested, 1.4% active | AID 1347075, 2019; further: nearly all actives have a fitted effect of over 60% in size
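Luminescent ATP read-out (CellTiter-Glo) measures survival of drug-naive KB-3-1 cells after 72 h compound exposure at 37 °C. Titration series was screened from lowest to highest concentration, with DMSO vehicle plates as background controls.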
KB-V1 MDR tox: qHTS assay for MDR1-selective chemotherapeutics: Primary screen using the drug-selected MDR subline cells KB-V1; Potency, µM (titrated, usually from 46.1 µM), actives largely listed as cytotoxic; 400,000 tested, 3.4% active; KB-V1 MDR cells viability, CellTiter-Glo, 72 h; AID 1347076, 2019; further: nearly all actives have a fitted effect of over 60% in size
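Cells of the MDR subline KB-V1 are plated, dosed with compound at multiple concentrations, and incubated 72 h at 37 degrees C; CellTiter-Glo is then added and luminescence read after 10 min.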
ELG1 DNA repair: qHTS screen for small molecules that inhibit ELG1-dependent DNA repair in human embryonic kidney (HEK293T) cells expressing luciferase-tagged ELG1 | HEK293T ELG1-luciferase reporter, luminescence, 16 h; DNA damage induced by 5-fluorouridine | Potency, µM (highest dose often 46.1 µM), usual class: inhibitors | 330,000 tested, 2.3% active | AID 504467, 2011; further: nearly all actives have a fitted effect of over 55% in size
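Overnight (16 hr) co-exposure of 2,000 cells/well to 5-fluorouridine and compound at 37 °C preceded detection. Luciferase was quantified via ONE-Glo luminescence; loss of signal denotes inhibition.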
SW480 rerep: A quantitative high throughput screen for small molecules that induce DNA re-replication in SW480 colon adenocarcinoma cells. Potency, µM (series often up to 46.1 µM), usual class: activators. SW480 DNA re-replication, Hoechst DNA content imaging, 48 h. 340,000 tested, 1.8% active; further: nearly all actives have a fitted effect of over 55% in size
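DNA re-replication was detected as more nuclei of elevated Hoechst intensity after 48 hr exposure to compound (23 nL pinned per well of 250 cells).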
MCF10A rereplic: A quantitative high throughput screen for small molecules that induce DNA re-replication in MCF 10a normal breast cells | Potency, µM (highest dose often 46.1 µM), actives largely listed as activators | MCF 10A DNA re-replication, Hoechst nuclear intensity, 48 h | 350,000 tested, 2.9% active; further: nearly all actives have a fitted effect of over 50% in size
A number is an active result; . = inactive; ? = inconclusive; / = no result given. Most compounds without a hit are left out; they make up all but 8.1% or so of the library. The call rests on the fitted dose curve; in most records, active means well fitted curve in the direction sought with a large enough effect; inconclusive means small, poorly fitted or top-dose-only effect, or another doubt; inactive means no such curve, though single readings can be large; an effect the other way counts as inactive or inconclusive.

SMILES	KB-3-1 tox	KB-V1 MDR tox	ELG1 DNA repair	SW480 rerep	MCF10A rereplic
CN(C(=O)COC(=O)c1ccccc1SCC(=O)N1CCCC1)c1ccccc1	/	/	.	.	?
CCCCOc1ccc(Br)cc1/C(C)=N/NC1=NCCN1	4.1µM	5.8µM	?	?	10µM
CCOc1cc(CN2CCN(c3cccc(C(F)(F)F)c3)CC2)ccc1O	.	16µM	?	.	.
Cc1cc(Cl)ccc1OCC(=O)NCC(c1cccs1)N1CCOCC1 (stereo not given)	?	7.3µM	.	.	.
Fc1ccc2nc(Nc3nc4cc5c(cc4s3)OCCO5)sc2c1	?	?	?	.	14.6µM
COc1ccc(OCCCC(=O)Nc2cccc(SC)c2)cc1	.	?	.	/	.
O=C1c2ccccc2C(=O)N1CCCc1c[nH]c2ccc(Cl)cc12	?	21µM	.	.	.
COc1ccc(OCCCc2c(C)n[nH]c2C)cc1	.	.	.	.	.
COc1ccc(-c2cc(-c3ccccc3O)[nH]n2)cc1	.	.	?	.	?
COCCNC(=O)c1ccc(-n2c(SCc3cc(F)ccc3F)nc3ccccc3c2=O)cc1	?	5.8µM	.	.	.
CCC(=O)Nc1ccc(C=C(C(C)=O)C(C)=O)cc1	?	.	?	.	16.4µM
Cc1nn(-c2ccccc2)c(Cl)c1/C=N/NC(=O)CNC(=O)c1ccccc1Cl	.	.	?	?	?
COc1ccc(-n2nnnc2/C=C\Nc2ccccc2C(=O)c2ccccc2)cc1	5.8µM	4.6µM	.	10µM	.
O=C(CCCN1C(=O)/C(=C/c2cccs2)SC1=S)Nc1cccnc1	.	.	.	.	.
Cc1ccc(NC(=O)Cn2c(=O)n(Cc3ccco3)c(=N)c3c4c(sc32)COC(C)(C)C4)cc1	.	.	?	.	.
COc1ccccc1Cc1c(-c2ccc(OC)c(OC)c2)nc2ccc(C)cn12	.	.	/	/	/
COc1ccc(C(=O)OCc2c(-c3ccccc3)ncc3ccccc23)cc1	.	.	?	15µM	16µM
CC(=O)Nc1ccc(NC(=O)C2CCCCN2S(=O)(=O)c2ccc(C(C)(C)C)cc2)cc1 (stereo not given)	.	.	?	.	.
COc1ccc(-c2nnc(NC(=O)c3ccc([N+](=O)[O-])o3)o2)c(OC)c1	.	?	.	16.4µM	8.2µM
O=C(NCC1CCCO1)C1CCN(C2CCN(CCCC3CCCC3)CC2)CC1 (stereo not given)	.	.	.	?	16µM
CN(C)C1=NC[C@H](Cc2ccccc2)N1CC1CCCCCC1	.	.	.	.	.
CCOc1ccc(NC(=S)NC(=O)/C=C/c2ccc(C)cc2)c([N+](=O)[O-])c1	?	12µM	.	.	?
CC1CCCCC1NC(=O)COC(=O)c1c2c(nc3ccccc13)/C(=C\c1ccco1)CC2 (stereo not given)	.	.	/	?	18µM
CC(=O)Nc1ccccc1NS(=O)(=O)c1ccc(Cl)cc1	?	13µM	?	?	.
COc1ccc(-c2cn[nH]c2N)cc1	.	.	?	.	.
SMILES	KB-3-1 tox	KB-V1 MDR tox	ELG1 DNA repair	SW480 rerep	MCF10A rereplic
Cc1ccc(Cl)cc1N(Cc1ccc(C(=O)NCc2cccnc2)cc1)S(=O)(=O)c1ccccc1	.	14.6µM	?	.	.
COc1cccc(/C=C/c2onc(C)c2S(=O)(=O)N2CCC(C(=O)N3CCCCC3)CC2)c1	.	.	/	/	/
COc1ccc(CNC(=O)CCc2c(C)c3ccc(OC)c(C)c3oc2=O)cc1OC	.	.	/	/	/
CCOCCCNC(=S)N1CCCN(c2nc3c(C)c(C)ccc3cc2C#N)CC1	.	.	.	?	.
O=C1OCC(CO)(CO)N=C1NNc1ccccc1[N+](=O)[O-]	.	.	7.3µM	.	.
Cc1cccc2cc(CN(Cc3nnnn3C3CCCCC3)C3CCCC3)c3nnnn3c12	?	21µM	?	.	.
O=C(Nc1ccc(Br)cc1)C1CCN(c2ncccn2)CC1	.	.	/	/	/
CCCCCC1(C)NC(=S)N(c2ccccc2)N1 (stereo not given)	.	.	7.3µM	.	.
N#C/C(=N\Nc1ccc(S(=O)(=O)N2CCCCCC2)cc1)C(N)=S	.	.	21µM	.	.
O=C(Nc1ccc(Oc2cccnc2)cc1)c1ccccc1Cl	.	.	.	.	.
COc1ccc(CC(=O)Nc2cccc(-c3nnc(-c4ccc(C)cc4)o3)c2)cc1OC	.	4.11µM	11.6µM	.	?
CN(C)CCC(=O)c1ccc2c(c1)OCO2	?	.	.	?	7.3µM
COc1ccc(CCn2c(=N)c(C(=O)NC3CCCC3)cc3c(=O)n4cccc(C)c4nc32)cc1	?	?	.	?	.
Cc1cccc(NC(=O)Cn2cc(S(=O)(=O)N3CCCC3)c(S(=O)(=O)N3CCCC3)c2)c1C	?	.	/	/	/
COc1ccc(N2C(=O)/C(=C\c3ccco3)N=C2SCC(=O)N(C(C)C)C(C)C)cc1Cl	.	?	13µM	.	.
C/C(=N\NC(=O)c1c([N+](=O)[O-])c(C)nn1C)c1ccc(NC(=O)c2ccc(C)o2)cc1	.	.	?	?	.
O=C(c1ccc(F)cc1)N1CCC(c2nc3ccccc3s2)CC1	.	?	/	/	/
O=C(COc1ccc(F)cc1)NCc1ccc2c(c1)CCN2C(=O)c1ccccc1	.	.	/	/	/
O=C(NCCC1=CCCCC1)C1CCN(S(=O)(=O)N2CCCC2)CC1	.	.	.	.	.
O=C(Nc1ccccc1)NN(C(=O)CCl)c1ccccc1	23.1µM	?	23.1µM	5.8µM	8.2µM
CN(C)c1nc(=NCc2ccco2)ss1	.	.	?	.	20.6µM
COc1cccc(-c2nc(-c3ccccc3)c(-c3ccccc3)[nH]2)c1OCC(=O)O	.	.	.	.	.
Cc1ccc(Cn2c(C)c(CNC(C)c3ccccc3)c(C(=O)O)c2C)cc1 (stereo not given)	.	.	/	/	/
CN(C(=O)c1cc2nc(-c3ccc4c(c3)OCO4)cc(C(F)(F)F)n2n1)c1ccc(OC(F)(F)F)cc1	.	.	/	/	/
Cc1c(/C=N\NC(=O)c2csc3ccccc23)cnn1C	?	?	.	21µM	?
SMILES	KB-3-1 tox	KB-V1 MDR tox	ELG1 DNA repair	SW480 rerep	MCF10A rereplic
COc1ccc(C(=O)CSc2nc(-c3ccccn3)nc(C)c2Cl)cc1	.	.	16µM	?	?
COc1ccc(-c2oc3cc(O)c(OC)c(O)c3c(=O)c2OC)cc1	?	?	.	?	5.2µM
COc1ccccc1N1CCN(c2nc(C)nc3c2oc2ccccc23)CC1	1.41µM	1.12µM	?	?	?
CCc1nnc(NC(=O)c2sc3nc4c(cc3c2N)CCCCC4)s1	?	.	?	8.2µM	16µM
COCCN(C(=O)CCC(=O)Nc1ccccn1)C(C(=O)NC(C)C)c1ccc(C)cc1 (stereo not given)	.	.	.	.	.
CCOC(=O)c1ccc(NC(=O)C2=C(C)Nc3nc(SCc4ccc(Cl)cc4)nn3C2c2ccc(C)cc2)cc1 (stereo not given)	.	.	/	/	/
